Assay results: PubChem BioAssay (NCATS)
Several values for one entry are separate records, joined by “and”; a condition that tells them apart may be missing. Equal entries are not always repeated. Inconclusive results are not listed. Activity calls are given as the source filed them. Unless noted, the call rests on the fitted dose curve; in most records, active means well fitted curve in the direction sought with a large enough effect; inconclusive means small, poorly fitted or top-dose-only effect, or another doubt; inactive means no such curve, though single readings can be large; an effect the other way counts as inactive or inconclusive.

Columns and labels:
[1] = qHTS to identify inhibitors of the type 1 interferon - major histocompatibility complex class I in skeletal muscle: primary screen against the NCATS LOPAC collection (AID 1347405);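 further: lytic HiBiT luminescence reporting HLA-B protein level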; further: potency means the concentration at half of the fitted maximal effect
Procedure, shortened: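 HLA-B HiBiT myoblasts, IFN-b 4 ng/ml, dexamethasone-free medium; compounds 7-pt 1:4.3 titration, top 46 uM final; 24 h at 37 C; Nano-Glo HiBiT lytic reagent, 10 min RT, luminescence.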

[2] = Validation qHTS assay for inhibitors of Activation Induced Cytidine Deaminase (AID): UDG Counterscreen signal (AID 1347427); further: 0% is about no effect
Procedure, shortened: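 Fluorescence at 560 nm excitation, 665 nm emission reports UDG signal after 250 mM NaOH (2x) addition and 30 min. Enzymes (AID 1 uM, UDG 2 U/mL, at 4/3x) preincubated 10 min with compound, then 4 h with 4x 250 nM DJC20/DJC23 substrate at room temperature.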

[3] = target: Single-stranded DNA cytosine deaminase (Homo sapiens) (UniProt Q9GZX7); assay: Validation qHTS assay for inhibitors of Activation Induced Cytidine Deaminase (AID): AID signal (AID 1347429); further: on the % scale 0 is the no-effect control and ±100 the full control effect
Procedure, shortened: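 AID+UDG coupled FRET deamination; cpds up to 114 uM final; DJC20/DJC23 substrate, 4 hr RT; NaOH stop, 30 min RT; read Ex 540/Em 590.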

[4] = Primary qHTS for inhibitors of La Crosse Virus (LACV) - induced cell death in SH-SY5Y cells (AID 1508616);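 further: top concentration of the series differs between compounds; 0% = infected DMSO wells and 100% = uninfected DMSO wells; higher means more rescue of cells from virus-induced death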
Procedure, shortened: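 Cytopathicity rescue screen: compounds pinned onto SH-SY5Y cells, which are then infected with LACV (MOI 0.01) and held 6 days at 37C. Percent activity is scaled between infected DMSO control and uninfected DMSO control.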

[5] = target: Calcium and integrin-binding protein 1 (Homo sapiens) (UniProt Q99828); assay: Validation qHTS for Identification of Calcium Integrin Binding protein 1 (CIB1) Competitor (AID 1508618); further: on the % scale 0 is the no-effect control and ±100 the full control effect
Procedure, shortened: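 Fluorescence polarization with 1 uM CIB1-GST and 100 nM FITC-alphaIIb peptide in HEPES pH 7.4, NaCl, 5 mM CaCl2, Tween20. Compounds at up to 114 uM final, preincubated with protein 15 min; read after 15 min more at RT.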

[6] = target: Calcium and integrin-binding protein 1 (Homo sapiens) (UniProt Q99828); assay: Primary qHTS for Identification of Calcium Integrin Binding Protein 1 (CIB1) Competitor (AID 1508620); further: potency means the concentration at half of the fitted maximal effect
Procedure, shortened: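 CIB1-GST (1 uM final) and compound incubated 15 min at room temperature before adding FITC-alphaIIb peptide tracer (100 nM final). Competition for binding read by fluorescence polarization (ex 480, em 540) after another 15 min at room temperature.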

[7] = Confirmatory qHTS for small molecule stabilizers of the endoplasmic reticulum resident proteome: Secreted ER Calcium Modulated Protein (SERCaMP) assay (AID 1508628); further: potency means the concentration at half of the fitted maximal effect; nearly all actives have a fitted effect of over 40% in size
Procedure, shortened: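 GLuc-SERCaMP-expressing SH-SY5Y cells, pretreated 16 h with compound, are challenged with thapsigargin to empty ER calcium stores; after 4 h, coelenterazine is added directly to the medium and luminescence is imaged.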

[8] = Primary qHTS for small molecule stabilizers of the endoplasmic reticulum resident proteome: Secreted ER Calcium Modulated Protein (SERCaMP) assay (AID 1508630); further: on the % scale 0 is the no-effect control and ±100 the full control effect
Procedure, shortened: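 The SH-SY5Y reporter protocol was run at 3 concentrations up to 38.3 uM (primary) or 11 concentrations (follow-up): 16 h compound, 100 nM thapsigargin for 4 h, then extracellular luciferase luminescence.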

[9] = tested on: Zika virus NS2B-NS3 protease (linked); assay: 384 well plate NINDS AMC confirmatory qHTS for Zika virus inhibitors (AID 1347163);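 further: linked protease at 5 30 or 60 nM final depending on run; fluorescence of AMC released from Ac-VKTGKR-AMC peptide cleaved by the protease; top concentration of the series differs between compounds; 0% = no-inhibitor control and -100% = no-enzyme control; nearly all actives have a fitted effect of over 50% in size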
Procedure, shortened: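 Enzyme (5, 30 or 60 nM final) first met test compounds for ~15 min. The AMC-tagged peptide Ac-VKTGKR-AMC followed at 30 microM. Fluorescence was then recorded at 25 min and scaled against no-enzyme and no-inhibitor wells.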

[10] = tested on: Zika virus NS2B-NS3 protease (linked construct); assay: 384 well plate NINDS Rhodamine confirmatory qHTS for Zika virus inhibitors (AID 1347164); conditions: rhodamine-110 peptide substrate fluorescence;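 further: fluorescence from protease cleavage of Ac-LKRR-rhodamine 110 substrate; potency means the concentration at half of the fitted maximal effect; nearly all actives have a fitted effect of over 65% in size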
Procedure, shortened: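 Linked protease at a final 5 nM, 30 nM or 60 nM was preincubated ~15 min with compounds, then given 10 microM Ac-LKRR-Rhodamine 110. Fluorescence (ex 485/em 538 nm) after 25 min in the dark at room temperature.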

[11] = Vero cells viability qHTS for Zika virus inhibitors (AID 1347167); further: on the % scale 0 is the no-effect control and ±100 the full control effect
Procedure, shortened: (§1)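 Luminescent ATP readout (CellTiter Glo) after 30 min at 37 degrees C gives viability; cells in DMEM + 4% FBS were treated 24 to 48 hours with compound, following overnight attachment.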

[12] = qHTS to identify inhibitors of the type 1 interferon - major histocompatibility complex class I in skeletal muscle: primary screen against the NCATS Pharmaceutical Collection (AID 1347407)
Procedure, shortened: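 Immortalized human myoblasts (C25cl48) with HiBiT knocked into endogenous HLA-B*08:01 were stimulated with 4 ng/ml IFN-beta and treated with compounds (8-point, 1:5, top 46 uM final) for 24 h at 37 C; HiBiT lytic luminescence read.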

[13] = target: Protein phosphatase 1D (Homo sapiens) (UniProt O15297); assay: RapidFire Mass Spectrometry qHTS Assay for Modulators of WT P53-Induced Phosphatase 1 (WIP1) (AID 1347424);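 further: amount of dephosphorylated VEPPL-S-QETFS peptide product formed by WIP1; series mostly up to about 63 µM; plate controls were DMSO wells for no effect and GSK830371 inhibitor control at 10 µM for full effect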
Procedure, shortened: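 RapidFire mass spectrometry measured dephosphorylated peptide after 5 min room-temperature reaction of 2 uM VEPPL-pS-QETFS with 10 nM WIP1 (50 mM Tris-HCl pH 7.5, 30 mM MgCl2, 0.1 mM EGTA, BSA), following 1 hr compound preincubation; 1 uM isotope-labelled product standard.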

[14] = target: Protein phosphatase 1D (Homo sapiens) (UniProt O15297); assay: Rhodamine-PBP qHTS Assay for Modulators of WT P53-Induced Phosphatase 1 (WIP1) (AID 1347425); further: % of control where 0% means no effect
Procedure, shortened: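 WIP1 (5 nM final) was preincubated with compound for 1 hour at room temperature. It then dephosphorylated 10 uM VEPPL-pS-QETFS peptide in Tris-HCl pH 7.5 with 30 mM MgCl2. Released Pi was detected by 10 uM Rh-PBP fluorescence (ex 525/em 598 nm) read at 1-min intervals for 11 min, as delta f1 - f0.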

[15] = target: Calcium and integrin-binding protein 1 (Homo sapiens) (UniProt Q99828); assay: Confirmatory qHTS for Identification of Calcium Integrin Binding Protein 1 (CIB1) Competitor (AID 1508617); further: potency means the concentration at half of the fitted maximal effect; nearly all actives have a fitted effect of over 65% in size
Procedure, shortened: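 FP competition: CIB1-GST (1 uM final) in 5 mM HEPES pH 7.4, 125 mM NaCl, 5 mM CaCl2, 0.01% Tween20 preincubated 15 min RT with compounds (up to 114 uM), then FITC-alphaIIb peptide (100 nM), 15 min RT; Ex 480/Em 540.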

[16] = qHTS to identify inhibitors of the type 1 interferon - major histocompatibility complex class I in skeletal muscle: primary screen against the NCATS Mechanism Interrogation Plate v5.0 (MIPE) Libary (AID 1347411); further: nearly all actives have a fitted effect of over 65% in size; further: potency means the concentration at half of the fitted maximal effect;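 on activity change, negative = inhibition: plate controls were vehicle for no effect and reference inhibitor for full effect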
Procedure, shortened: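 HLA-B HiBit myoblasts, dexamethasone-free medium + 4 ng/ml IFN-b, 24 h compound, 11-pt 1:3 from 46 uM final. Readout: Nano-Glo HiBiT lytic luminescence after 10 min lysis, RT.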

[17] = Tertiary RLuc qRT-PCR qHTS assay for Zika virus inhibitors (AID 1347169); further: nearly all actives have a fitted effect of over 55% in size; further: potency means the concentration at half of the fitted maximal effect
Procedure, shortened: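 Vero cells (1,000 per well) plated overnight at 37 degrees C, treated with compound in DMSO, then infected with recombinant ZIKV-RLuc (Cambodian) at MOI 1-2 for 48-72 hrs. Live-cell Renilla luciferase substrate added; luminescence read after 1-1.5 hrs.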

[18] = A High-Content qHTS Against Drug Library for the Identification of Small Molecules that Inhibit DYT1 Early Onset Primary Dystonia-Associated Cell Pathology (AID 1645839; calls by dose curve; further: series mostly up to about 46 µM)
Procedure, shortened: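 High-content imaging quantified EGFP-TorsinA mislocalization in HEK293-derived cells inducibly expressing DYT1 mutant torsinA, after 48 h exposure to compound given together with tetracycline induction. Cell count served as a toxicity channel alongside %pathology.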

[19] = HepG2 cells viability qHTS for Zika virus inhibitors (AID 1347168); further: on the % scale 0 is the no-effect control and ±100 the full control effect
Procedure, shortened: as §1

[20] = Cell Viability qHTS for small molecule stabilizers of the endoplasmic reticulum resident proteome (AID 1508629); conditions: cell viability counter-screen, 100 nM thapsigargin for final 4 h

Chain of Single-stranded DNA cytosine deaminase (Homo sapiens) (Q9GZX7 whole entry, looked up): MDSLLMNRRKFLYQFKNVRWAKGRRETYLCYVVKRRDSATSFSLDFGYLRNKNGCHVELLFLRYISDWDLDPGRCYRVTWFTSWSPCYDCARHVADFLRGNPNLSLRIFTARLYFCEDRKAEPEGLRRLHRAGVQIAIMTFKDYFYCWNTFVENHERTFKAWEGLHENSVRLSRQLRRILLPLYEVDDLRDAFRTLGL
Chain of Calcium and integrin-binding protein 1 (Homo sapiens) (Q99828 whole entry, looked up): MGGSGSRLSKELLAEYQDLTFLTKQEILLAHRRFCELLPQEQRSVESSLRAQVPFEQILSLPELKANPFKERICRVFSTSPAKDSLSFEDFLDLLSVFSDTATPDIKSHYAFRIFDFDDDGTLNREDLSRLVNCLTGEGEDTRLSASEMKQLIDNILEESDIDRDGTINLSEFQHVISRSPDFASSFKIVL
Chain of Protein phosphatase 1D (Homo sapiens) (O15297 whole entry, looked up): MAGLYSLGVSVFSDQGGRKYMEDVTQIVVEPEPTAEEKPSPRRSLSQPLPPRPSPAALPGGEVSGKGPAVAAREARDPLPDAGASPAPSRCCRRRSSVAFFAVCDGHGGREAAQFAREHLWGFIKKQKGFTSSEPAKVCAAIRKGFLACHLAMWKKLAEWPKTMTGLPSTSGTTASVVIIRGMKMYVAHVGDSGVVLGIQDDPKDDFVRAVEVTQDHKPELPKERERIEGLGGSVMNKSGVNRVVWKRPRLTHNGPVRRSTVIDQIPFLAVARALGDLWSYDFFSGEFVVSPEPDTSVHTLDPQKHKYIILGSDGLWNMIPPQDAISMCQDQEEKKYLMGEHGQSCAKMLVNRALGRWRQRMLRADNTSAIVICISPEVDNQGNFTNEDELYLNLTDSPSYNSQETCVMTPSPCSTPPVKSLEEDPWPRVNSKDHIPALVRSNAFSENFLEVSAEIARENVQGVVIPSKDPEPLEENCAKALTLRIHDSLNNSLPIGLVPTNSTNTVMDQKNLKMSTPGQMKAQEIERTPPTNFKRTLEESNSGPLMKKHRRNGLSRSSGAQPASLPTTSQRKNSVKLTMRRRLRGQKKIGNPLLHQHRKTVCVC

Clc1ccc2c(c1)N=C(N1CCNCC1)c1ccccc1N2
inactive: Potency [1] | outcome [2] | outcome [3] | outcome [4] | outcome [5] | Potency [6]
active: Potency [7] 14.1 µM and 10 µM

N[C@@H](Cn1ccc(=O)c(O)c1)C(=O)O
inactive: Potency [1] | outcome [2] | outcome [3] | outcome [4] | outcome [5] | activity change, negative = inhibition [6] 2.21% [at 12.4 µM] | Potency [8]

CCOC(=O)Cn1cccc1-c1nc(-c2ccc(OC)cc2)c(-c2ccc(OC)cc2)s1
inactive: Potency [9] | outcome [11] | Potency [12] | Potency [13] | outcome [14] | Potency [6] | Potency [8]
active: Potency [10] 0.398 µM

Nc1cc(C(F)(F)F)ccc1S
active: Potency [15] 22.4 µM | Potency [6] 28.2 µM
inactive: Potency [12] | Potency [13] | outcome [14] | outcome [4]

CC(C)N(CCC(=O)c1ccc2ccccc2c1)Cc1ccccc1
inactive: outcome [2] | outcome [3] | outcome [5] | Potency [8]
active: Potency [1] 12.6 µM | Potency [16] 5.87 µM | Potency [6] 28.2 µM

CCN(CC)CCNC(=O)c1ccc(NS(C)(=O)=O)cc1
inactive: Potency [1] | outcome [2] | outcome [3] | outcome [4] | outcome [5] | Potency [8]

COc1c(C)c2c(c(O)c1C/C=C(\C)CCC(=O)OCCN1CCOCC1)C(=O)OC2
inactive: outcome [11] | Potency [12] | Potency [13] | outcome [14] | Potency [6] | Potency [8] | Potency [18]
active: Potency [17] 0.739 µM

Cc1nc(C2CCCCC2)c(-c2ccc(S(N)(=O)=O)c(F)c2)o1
inactive: outcome [11] | outcome [19] | Potency [13] | outcome [14] | outcome [4] | Potency [6] | Potency [18]

O=C1OC2(c3ccccc31)c1cc(I)c(O)c(I)c1Oc1c2cc(I)c(O)c1I
inactive: activity change, negative = inhibition [17] 6.31% [at 1.74 µM] | outcome [4] | Potency [18]

CC1(C)O[C@@H]2C[C@H]3[C@@H]4C[C@H](F)C5=CC(=O)C=C[C@]5(C)[C@@]4(F)[C@@H](O)C[C@]3(C)[C@]2(C(=O)CO)O1
inactive: Potency [12] | Potency [16] | outcome [14] | outcome [4] | Potency [6] | Potency [8]

NC(N)=NCCCCN=C(N)N
inactive: Potency [1] | outcome [2] | outcome [3] | outcome [4] | outcome [5] | Potency [8]

Cc1nc([N+](=O)[O-])cn1-c1ccc([N+](=O)[O-])cc1
inactive: Potency [12] | Potency [13] | outcome [14] | outcome [4] | Potency [6] | Potency [8]

Nc1nc(=O)n([C@@H]2O[C@H](CO)[C@@H](O)[C@@H]2F)cc1I
inactive: Potency [12] | Potency [13] | outcome [14] | outcome [4] | Potency [6]

CCCCC(CC)CNC(=O)CC(C)OC(=O)CCC(=O)O (configuration not stated)
inactive: Potency [12] | Potency [13] | outcome [14] | outcome [4] | Potency [6] | Potency [8]

Oc1cccc2[nH]ccc12
inactive: Potency [12] | Potency [13] | outcome [14] | outcome [4] | Potency [6]

O=C(O)Cc1ccc(OCCNC[C@H](O)c2ccccc2)cc1
inactive: Potency [12] | Potency [13] | outcome [14] | outcome [4] | Potency [6] | Potency [8]

Cc1ccc(CCn2c3c(c4cc(Cl)ccc42)CN(C)CC3)cn1
inactive: Potency [12] | Potency [13] | outcome [14] | outcome [4] | Potency [6]

CC(C)C[C@@H]1[C@H](c2ccccc2)OC(=O)N1CCCN1CCCCCC1
inactive: Potency [12] | Potency [13] | outcome [14] | outcome [4] | Potency [6] | max response [20] -0.48%
active: Potency [7] 31.6 µM

CN1Cc2cc(C(=O)N3CCC(C4CCNCC4)CC3)ccc2NC(CC(=O)O)C1=O (configuration not stated)
inactive: Potency [12] | Potency [13] | outcome [14] | outcome [4] | Potency [6]

Cc1cc(=O)oc2cc(O[C@@H]3SC[C@@H](O)[C@H](O)[C@H]3O)ccc12
inactive: Potency [12] | Potency [13] | outcome [14] | outcome [4] | Potency [6] | Potency [8]

CCOC(=O)Oc1ccc(CCNC(=O)[C@H](CCSC)NC(C)=O)cc1OC(=O)OCC
inactive: Potency [12] | Potency [13] | outcome [14] | outcome [4] | Potency [6]

CCCc1ccc(OCC(=O)N2CCN(C(=O)COc3ccc(CCC)cc3OC)CC2)c(OC)c1
inactive: Potency [12] | Potency [13] | outcome [14] | outcome [4] | Potency [6] | Potency [8]

O=C(CCC1CCN(Cc2ccccc2)CC1)c1ccc2c(c1)NCCCC2
inactive: Potency [12] | Potency [13] | outcome [14] | outcome [4] | Potency [6]

CN(C)CCOC1=Cc2ccccc2Sc2ccc(Cl)cc21
inactive: Potency [12] | Potency [13] | outcome [14] | outcome [4] | Potency [6]

Cc1ccc(Cl)c(OCC(O)CNC(C)(C)C)c1 (configuration not stated)
inactive: Potency [12] | Potency [13] | outcome [14] | outcome [4] | Potency [6] | Potency [8]

C#Cc1ccc(-c2ccccc2F)cc1
inactive: Potency [12] | Potency [13] | outcome [14] | outcome [4] | Potency [6]

CN1CCC(=C2c3ccccc3CCc3cccnc32)CC1
inactive: Potency [12] | Potency [13] | outcome [14] | outcome [4] | Potency [6] | max response [20] 12.6% | Potency [18]

CCOC(=O)c1ccc(O)c(O)c1
inactive: Potency [12] | Potency [13] | outcome [14] | outcome [4] | Potency [6] | max response [20] 4.88%

Brc1ccccc1-c1ccccc1
inactive: Potency [12] | Potency [13] | outcome [14] | outcome [4] | Potency [6]

CCCCC/C=C\C/C=C\CCCCCCCC(=O)NC(C)c1ccccc1 (configuration not stated)
inactive: Potency [12] | Potency [13] | outcome [14] | outcome [4] | Potency [6]
